High-throughput results from PubChem BioAssay.
An excerpt weighted towards active compounds, which were near 3.6% of everything screened.
AmpC no deterg: blocks E. coli AmpC beta-lactamase in detergent-free assay | hit rate 0.52% among 330,000 | Potency, µM (titrated, usually from 57.1 µM), most hits filed as inhibitors | AmpC nitrocefin hydrolysis, absorbance 480 nm, 0.0001% Triton | AID 485341 | P00811; also: nearly all actives have a fitted effect of over 20% in size
Target sequence (P00811 whole entry, looked up): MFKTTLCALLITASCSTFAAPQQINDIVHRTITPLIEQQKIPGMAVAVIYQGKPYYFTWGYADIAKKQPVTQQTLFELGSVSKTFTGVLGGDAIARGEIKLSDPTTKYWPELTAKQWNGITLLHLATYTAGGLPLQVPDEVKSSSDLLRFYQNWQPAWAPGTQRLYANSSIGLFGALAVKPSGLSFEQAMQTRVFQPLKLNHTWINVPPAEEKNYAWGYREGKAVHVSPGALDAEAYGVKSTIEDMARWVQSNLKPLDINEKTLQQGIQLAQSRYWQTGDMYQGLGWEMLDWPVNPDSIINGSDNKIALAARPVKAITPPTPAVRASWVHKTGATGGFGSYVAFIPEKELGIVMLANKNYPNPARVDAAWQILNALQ
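AmpC (5.3 nM in the dispensed reagent) in 20 mM phosphate pH 7.0 with 0.01% (detergent screen) or 0.0001% Triton X-100 was preincubated with compounds for 15 min at room temperature. Nitrocefin was then added from an 800 uM solution, and hydrolysis was followed at 480 nm.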
FBPA Giardia inh: inhibitors of Giardia lamblia fructose-1,6-bisphosphate aldolase | AID 2451 | hit rate 0.71% among 290,000 | Potency, µM (doses to about 59.6 µM), most hits filed as inhibitors | A8B2U2 | purified Giardia FBPA; also: nearly all actives have a fitted effect of over 55% in size
Target sequence (A8B2U2 whole entry, looked up): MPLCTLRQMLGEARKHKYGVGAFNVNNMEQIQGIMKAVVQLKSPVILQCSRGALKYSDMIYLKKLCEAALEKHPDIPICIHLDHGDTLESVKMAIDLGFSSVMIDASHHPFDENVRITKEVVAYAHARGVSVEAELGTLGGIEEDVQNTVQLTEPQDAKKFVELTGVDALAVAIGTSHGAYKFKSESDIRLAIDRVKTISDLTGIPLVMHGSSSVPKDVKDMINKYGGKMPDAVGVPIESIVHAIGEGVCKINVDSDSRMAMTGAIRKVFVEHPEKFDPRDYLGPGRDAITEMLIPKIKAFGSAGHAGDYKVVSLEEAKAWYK
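Giardia FBPA (40 nM reagent) was preincubated 10 min at RT with compound (up to 57.5 uM final), then substrate plus GAPDH/TPI/NAD/arsenate coupling system with diaphorase/resazurin was added; resorufin fluorescence (525/598 nm) was read after 20 min.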
Sm TGR inh: S. mansoni TGR enzyme inhibition | Q962Y6 | purified TGR, DTNB reduction, TNB absorbance 405 nm | Potency, µM (series often up to 114 µM), actives largely listed as inhibitors | hit rate 3% among 360,000 | AID 485364; also: nearly all actives have a fitted effect of over 60% in size
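First, TGR (20 nM dispensed) and NADPH were mixed with compound. Second, a 15 min room-temperature incubation followed. Third, further NADPH and then DTNB were added to start the reaction. Finally, TNB absorbance was monitored kinetically.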
AmpC inh detg: blocks E. coli AmpC beta-lactamase in detergent assay. AmpC hydrolysis of nitrocefin, absorbance 480 nm, 0.01% Triton. Potency, µM (top dose mostly 114 µM), hits mostly inhibitors. hit rate 0.041% among 370,000. AID 485294; also: nearly all actives have a fitted effect of over 25% in size
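AmpC (5.3 nM in the dispensed reagent) in 20 mM phosphate pH 7.0 with 0.01% (detergent screen) or 0.0001% Triton X-100 was preincubated with compounds for 15 min at room temperature. Nitrocefin was then added from an 800 uM solution, and hydrolysis was followed at 480 nm.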
Hits are given with their value; – = inactive; ? = inconclusive; · = not tested or not shown; ! = repeats disagree; [ ] = remark or other dose. Calls follow the shape of the dose curve; as a rule, active = well fitted curve in the direction sought with a large enough effect; inconclusive = small, poorly fitted or top-dose-only effect, or another doubt; inactive = no such curve, though single readings can be large; an effect the other way counts as inactive or inconclusive.

SMILES | AmpC no deterg | FBPA Giardia inh | Sm TGR inh | AmpC inh detg
COC(=O)CNc1c(-c2ccccn2)nc2ccc(Br)cn12 | – | – | 40µM | ?
CC(C)CC(C(=O)Nc1oc(-c2ccco2)c(-c2ccco2)c1C#N)N1C(=O)c2ccccc2C1=O (stereo unspecified) | – | – | 56.2µM | ?
CC(=O)N1c2ccc(F)c(F)c2C[C@H]1C | – | · | – | –
CCOc1ccccc1NC(=O)CN1C(=O)COc2ccc(S(=O)(=O)N3CCCCCC3)cc21 | · | · | – | –
O=C(c1[nH]ncc1-c1cccc(Br)c1)C1CO1 (stereo unspecified) | – | – | 11.2µM | –
COc1ccc(/C=N/N2CCN(C)CC2)c(OC)c1OC | – | – | 50µM | –
C#CCOCCOCCOCCNc1nc(N2CCN(C(=O)[C@H](CCC(=O)O)n3cc(C(N)CC(C)C)nn3)CC2)nc(N2CCN(C(=O)[C@H](Cc3ccc(O)cc3)n3cc(C(N)CC(C)C)nn3)CC2)n1 (stereo partly specified) | – | – | – | –
CC(=O)c1ccc(-n2c(CCC(=O)O)ccc2-c2cccs2)cc1 | – | – | 0.891µM | –
COC(=O)C1=C(C)N(Cc2ccco2)C(=O)N[C@H]1c1ccc(Br)cc1 | – | – | 35.5µM | ?
CCCC[C@H]1CCCO[C@@](C(=O)NCCN2CCOCC2)(C(F)(F)F)C1 | · | – | · | ·
CC[C@@H](C)[C@H](N)C(=O)NC[C@H]1O[C@@H](n2cnc3c(N)ncnc32)[C@H](O)[C@@H]1O | – | · | · | ·
Oc1[nH]c2ccc(Br)cc2c1N=NC(=S)Nc1ccc(F)cc1 | – | – | – | –
COC(=O)C1=C(C)OC(N)=C(C#N)C1c1ccccc1F (stereo unspecified) | – | – | – | ?
C/C(=N\NS(=O)(=O)c1ccc(C)c([N+](=O)[O-])c1)c1cc2ccccc2o1 | – | – | – | –
CCC(=O)Nc1cc(C(F)(F)F)ccc1N1CCOCC1 | – | – | – | –
Cc1ccccc1-c1oc(C)c(C)[n+]1[O-] | – | – | 25µM | –
Cn1c(-c2ccc(S(=O)(=O)N3CCCC3)cc2)csc1=Nc1ccc(Cl)c(Cl)c1 | · | · | 8.91µM | –
Cc1ccc(-c2noc(-c3ccccc3C(=O)NCc3ccco3)n2)cc1 | – | – | ? | –
O=C(Nc1cccc(-c2ccc(N3CCOCC3)nn2)c1)c1ccc([N+](=O)[O-])cc1 | 32µM | · | – | –
O=C(COC(=O)c1ccc(S(=O)(=O)N2CCOCC2)cc1)NCc1cccs1 | – | – | – | –
COc1ccc2[nH]c3c(=O)n(CCCCC(=O)NCCC(C)C)c(=S)[nH]c3c2c1 | – | – | – | –
CCc1ccccc1S(=O)(=O)Cc1ccc(C(=O)NCC2CCCO2)o1 (stereo unspecified) | – | – | 40µM | –
C=C1CCN(C(CC(C)C)C(=O)NCc2ccc(Cl)c(Cl)c2)S(=O)(=O)c2ccccc21 (stereo unspecified) | · | – | · | ·
COc1ccc2c(c1)c1c(c(=O)n(Cc3ccccc3)c(=O)n1Cc1ccccc1)n2C | · | · | – | –
C#CCOCCOCCOCCNc1nc(N2CCN(C(=O)[C@H](CCC(=O)O)n3cc(C(N)Cc4ccc(O)cc4)nn3)CC2)nc(N2CCN(C(=O)[C@H](Cc3ccc(O)cc3)n3cc(C(N)CC(C)C)nn3)CC2)n1 (stereo partly specified) | – | – | 14µM | –
SMILES | AmpC no deterg | FBPA Giardia inh | Sm TGR inh | AmpC inh detg
CN(CC1CCCO1)S(=O)(=O)c1ccc(C(=O)NCc2ccccc2)cc1 (stereo unspecified) | – | – | – | –
CCCCS/C(=C(/C#N)C(N)=O)c1cc2c([nH]1)CCCC2 | – | – | 10µM | –
CCN1C(=O)CC(N2CCC(Nc3ccc(OC)cc3)CC2)C1=O (stereo unspecified) | – | – | – | –
COc1ccc(-n2c3c(cc(C#N)c2=O)C(=O)CCC3)cc1 | – | – | – | –
Cc1c(OCC(F)(F)F)ccnc1CS(=O)c1nc2ccccc2[nH]1 (stereo unspecified) | – | – | – | ?
Oc1ccc(NC(=S)N=Nc2c(O)[nH]c3ccc(Br)cc23)cc1 | 17.8µM | – | – | –
Oc1cc2c(cc1O)[C@H]1c3ccccc3CN[C@@H]1CC2 | – | – | 8.91µM | –
COc1ccccc1N1CCN(C(=O)c2nn(C)c3c2CS(=O)(=O)c2ccccc2-3)CC1 | – | · | 8.9µM! | –
COc1ccccc1C(=O)NC1(C(F)(F)F)C(=O)Nc2c1c(=O)[nH]c(=O)n2-c1ccccc1 (stereo unspecified) | · | · | – | –
C=CCn1c(C)cc(C(=O)Cn2ncc(Cl)c(Cl)c2=O)c1C | – | – | 39.8µM | ?
COc1cccc(-c2nn(-c3ccc(F)cc3)cc2C(=O)NCC2CCCO2)c1 (stereo unspecified) | – | · | – | –
O=C1CC(c2ccc(Cl)cc2)Sc2nc(-c3ccc(F)cc3)nn21 (stereo unspecified) | · | · | – | –
CC(=O)c1ccc(N2Cc3ccccc3/C2=N\C(=O)Nc2ccccc2)cc1 | – | – | – | –
COC(=O)c1c(SC)nc2ccccc2c1OCc1ccc(C)cc1 | · | · | – | –
O=C(/C=C/c1ccco1)NC(=S)Nc1ccc(C(=O)O)cc1 | – | ? | 7.08µM | –
CC(=O)c1cccc(N2Cc3ccccc3C2=NC(=O)CCl)c1 | –[2.29 µM] | – | 18µM | –
CN(C(=O)COc1ccc(S(=O)(=O)N2CCOCC2)cc1[N+](=O)[O-])C1CCS(=O)(=O)C1 (stereo unspecified) | – | – | – | –
Cc1cccc(OCCOCCn2c(-c3ccc(Cl)cc3)nc3ccccc3c2=O)c1C | · | · | – | –
COc1cccc(N2CCN(C3CC(=O)N(c4ccc(F)c(Cl)c4)C3=O)CC2)c1 (stereo unspecified) | – | – | 50.1µM | –
COc1ccc(C)c2sc(NC(=O)C3=COCCO3)nc12 | 40µM | – | – | ?
O=C(NCC1CCCO1)c1cc(-c2ccco2)nc2ccccc12 (stereo unspecified) | – | – | 35µM | –
O=C(NC(=S)NNC(=O)c1ccco1)c1ccc(Br)cc1 | – | – | 39.8µM | –
CC(C)C(C(=O)O)N1C(=O)/C(=C/C=C/c2ccco2)SC1=S (stereo unspecified) | – | ? | 11.2µM | ?
Clc1ccccc1N1CCN(c2ncnc3nc[nH]c23)CC1 | 8.91µM | – | – | ?
COc1ccc([C@]23Cc4cc(C#N)ccc4C(O2)c2c(c4ccc(OC)cc4oc2=O)O3)cc1 | ? | –[12.9 µM] | ? | ?
SMILES | AmpC no deterg | FBPA Giardia inh | Sm TGR inh | AmpC inh detg
O=C(c1ccc(Br)cc1)N(c1ccccn1)C1CCCCC1 | – | – | – | –
Nc1ncnc2c1ccn2[C@@H]1O[C@H](CO)[C@@H](O)[C@H]1O | · | – | · | ·
N#CC(C#N)=C1C(=O)N(CCN2CCOCC2)c2ccccc21 | – | ? | 3.55µM | –
O=C1CC(N2CC=C(c3ccc(F)cc3)CC2)C(=O)N1c1ccc(F)cc1 (stereo unspecified) | – | · | 14µM | –
Cn1c(O)c(C(c2ccccn2)c2c(O)n(C)c(=S)n(C)c2=O)c(=O)n(C)c1=S | – | ? | 22.4µM | ?
CC1=C(n2nnc([N+](=O)[O-])n2)C(c2cccnc2)C(C#N)=C(N)O1 (stereo unspecified) | – | 5µM | ? | –
CCOP(=O)(OCC)C(NS(=O)(=O)c1ccccc1)C(Cl)(Cl)Cl (stereo unspecified) | – | – | 14.1µM | –
Cc1ccccc1OCCn1ccnc1 | – | ? | – | –
COc1cccc(CC(NC(C)=O)C(=O)NC2CCN(S(=O)(=O)c3ccc(F)cc3)CC2)c1OC (stereo unspecified) | – | – | – | –
CC(=O)C1=C(C)N(Cc2ccccc2)C(=O)N[C@H]1c1ccco1 | – | –[12.9 µM] | 17.8µM | –
CCC(C)n1c(O)c(C(c2ccccn2)c2c(O)n(C(C)CC)c(=S)[nH]c2=O)c(=O)[nH]c1=S (stereo unspecified) | – | ? | ? | –
Cc1ccc2cc3cc(C(=O)NCCCN4CCCCCC4)oc3nc2c1 | – | – | 31.6µM | –
CC(C)Cn1c(N)c(C(=O)CCl)c(=O)n(C)c1=O | – | – | 20µM | –
COC(C/C=C/C(=O)COCc1ccccc1)OC | – | – | 16µM | –
CCCn1c(C(CO)Nc2nc(C)cs2)nc2ccccc21 (stereo unspecified) | – | – | ? | –
CCCC(O)(CCC)C(=O)NN(C(=O)CCl)c1ccccc1 | – | – | 11µM | –
CC(=O)NC(=S)Nc1ccc(NC(=S)NC(=O)/C=C/c2ccco2)cc1 | – | – | 17.8µM | –
